Mot1-301 SUMO: inhibitors of SUMOylation pathway: yeast Mot1-301 growth rescue; AID 2716; S. cerevisiae Mot1-301 growth rescue, ATP luminescence, 38.5C; percent above DMSO median, 100 means doubled; hit rate 1% among 320,000; growth rescue, % at 18.8 µM;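 active = every valid replicate shows activation above 250% relative to neutral control wells; inactive = the rest, any valid replicate at or below 250%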;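 note: OY570 slx delta 5 strain wells were the positive control but not used for scaling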
NSD2 inh: NSD2 (human) methyltransferase inhibition | NSD2 peptide methylation, AlphaScreen, 120 min | inhibition, % at 12.5 µM | hit rate 0.54% among 310,000 | AID 743445; in the data active = inhibition above about 50%
Glyco luc inh: blocks N-linked glycosylation in D54 reporter cells. D54 ERlucT glycosylation luciferase reporter, 24 h; percent of 100 nM tunicamycin response. reporter increase, % at 12.5 µM. hit rate 0.23% among 360,000. AID 588692;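 active = mean luciferase reporter signal, scaled so untreated is 0 and the glycosylation-blocking control 100, at or above a set limit in every replicate; inconclusive = mean reaches the limit but not every replicate does; inactive = mean below the limit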;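 note: luciferase carries N-glycosylation sites so blocking glycosylation raises the light; 0% = median of neutral control wells and 100% = median of 100 nM tunicamycin wells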
CDK5 inh: CDK5/p35 (human) kinase inhibition. Recombinant CDK5/p35, ADP-Glo luminescence, 60 min. Q00535+Q15078. hit rate 0.01% among 330,000. inhibition, % at 10 µM. AID 488839;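 active = highest replicate inhibition of at least 50% and at least 75% of replicates reaching 50%; inconclusive = only one of the two criteria met; inactive = both criteria failed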;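 note: plate controls were DMSO neutral control for no effect and GW8510 at 10 µM for full effect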
CASP6 VEID inh: blocks human caspase-6 cleavage activity; inhibition, % at 12.5 µM; purified caspase-6, Z-VEID-R110 cleavage fluorescence; AID 686996; P55212; hit rate 0.53% among 350,000;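 active = mean inhibition across replicates at least about 35%, with every replicate also reaching that limit, limit read from the data; inconclusive = only one of the two criteria met; inactive = neither criterion met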;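 note: 0% = median of neutral control wells and 100% = no fluorescence left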
ALR inh: human ALR oxidase inhibition via reduced H2O2 | hit rate 3.8% among 290,000 | purified ALR, DTT oxidation, H2O2 HRP-luminol luminescence | inhibition, % (test concentration not listed) | P55789;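 active = mean replicate inhibition above about 79%, with every replicate also reaching it, limit read from the data; inconclusive = only one of the two criteria met; inactive = mean below limit and not every replicate reaching it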
Target sequence (P55789 whole entry, looked up): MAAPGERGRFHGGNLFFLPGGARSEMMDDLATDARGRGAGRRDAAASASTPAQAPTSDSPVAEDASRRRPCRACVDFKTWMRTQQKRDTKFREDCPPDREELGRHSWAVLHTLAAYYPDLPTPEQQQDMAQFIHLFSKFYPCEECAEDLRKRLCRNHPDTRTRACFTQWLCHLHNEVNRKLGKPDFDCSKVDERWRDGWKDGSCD
Numbers without * were called inactive; i = inactive; ? = inconclusive; . = no result given. Rows were chosen to be rich in hits. Some 3.9% of all compounds tested hit in one or more screens of this group.

SMILES	Mot1-301 SUMO	NSD2 inh	Glyco luc inh	CDK5 inh	CASP6 VEID inh	ALR inh
Oc1ccc(Br)cc1-c1ccnn1-c1ccccc1	-4	-1	13	4	7	97*
CCn1c(=NC(=O)CSC(C)=O)sc2cc(OC)ccc21	6	.	4	0	1	52
CCNc1nc(NCC)nc(N(C)N)n1	-13	-3	1	0	.	84*
Cc1ccc(-c2nc(=S)c3c(n2Cc2ccco2)CC(C)(C)OC3)cc1	0	.	6	3	.	97*
O=C(COc1ccc(Br)cc1Cl)NC(=S)N1CCc2ccccc21	10	1	0	0	-3	-8
CCN(CC)c1ccc(N=Cc2ccc([N+](=O)[O-])o2)cc1	-3	34	4	2	16	.
COc1cc(F)ccc1-c1csc(C(NC(C)=O)c2cccc(F)c2)n1 (stereo unspecified)	.	12	58*	.	-1	.
CCn1c(-c2ccc(C)cc2)n[nH]c1=S	-10	5	0	1	.	10
CCn1nc(NS(=O)(=O)c2cccc3nonc23)c2cc3ccc(C)cc3nc21	-3	.	0	-1	.	91*
CC(C)c1cn(CC[C@@H]2CC[C@H](NC(=O)C3CCC3)[C@H](CO)O2)nn1	.	.	.	.	0	.
C[C@H](CO)N1C[C@H](C)[C@@H](CN(C)S(C)(=O)=O)OCCCC[C@H](C)Oc2ccc(NS(=O)(=O)c3ccccc3)cc2C1=O	.	.	.	.	3	.
O=C(Nc1cc(S(=O)(=O)N2CCCCC2)ccc1O)c1ccccc1NS(=O)(=O)c1ccc(F)c(F)c1	8	3	0	-2	10	96*
O=C(C[C@H]1CC[C@@H](NC(=O)c2ccc3c(c2)OCO3)[C@H](CO)O1)NCc1ccc(F)cc1	.	.	.	.	2	.
O=C(N/N=C\c1ccc(-c2ccccc2[N+](=O)[O-])o1)C1COc2ccccc2O1 (stereo unspecified)	31	1	1	1	.	75*
C[C@H]1CN([C@@H](C)CO)C(=O)Cc2cc(NC(=O)CCCCCC(=O)Nc3ccccc3N)ccc2O[C@@H]1CN(C)C(=O)Nc1cccc2ccccc12	.	.	.	.	-2	.
C[C@H]1CN([C@@H](C)CO)S(=O)(=O)c2ccc(C3=CCCC3)cc2O[C@@H]1CN(C)S(=O)(=O)c1cn(C)cn1	.	.	.	.	3	.
COc1cccc(CNC(=O)CSCC(=O)Nc2ccc(C)cc2)c1	6	-1	0	0	-1	99*
CN(C)C(=O)c1cccc(-c2ccc([C@@H]3[C@@H](C#N)N(C(=O)C4CCCCC4)[C@H]3CO)cc2)c1	.	.	.	.	2	.
CCOc1ccc(N=Nc2c(N)[nH][nH]c2=O)cc1	-11	1	1	-2	3	99*
CN(CC(=O)Nc1ccccc1Cl)C(=O)COC(=O)CSc1ccc(F)cc1	-23	2	-1	0	-1	5
COc1ccc(C2=NN(c3ccccc3)C(c3cn(CCC(=O)O)nc3-c3ccccc3)C2)cc1 (stereo unspecified)	3	-10	4	1	8	94*
CO[C@H]1CN(C)C(=O)c2cc(C#N)ccc2OCC[C@@H]2CC[C@@H](OC)[C@H](CN(C)C(=O)[C@@H]1C)O2	.	.	.	.	1	.
CCOP(=O)(OCC)C(C#N)=C1SCN(c2ccccc2)CS1	.	.	-1	-1	.	99*
COCCn1c(=NC(=O)CSC(C)=O)sc2cc(OC)ccc21	6	.	2	-1	0	98*
C[C@@H]1CN([C@@H](C)CO)C(=O)c2cc(C#CC3CCCCC3)cnc2O[C@H]1CN(C)Cc1cccnc1	.	.	.	.	7	.
SMILES	Mot1-301 SUMO	NSD2 inh	Glyco luc inh	CDK5 inh	CASP6 VEID inh	ALR inh
C=CCn1c(N)cc(=O)nc1SCC(=O)Nc1ccc(C(=O)OC)cc1	-9	3	4	2	1	99*
Oc1ccccc1N=N/C(=N/Nc1ccccc1O)c1ccccc1	6	.	1	0	-3	-2
Cc1cccc(-n2c(=S)[nH]c3c(oc4ccccc43)c2=O)c1	1	1	-1	0	1	90*
CCOC(=O)c1ccc(NC(=S)Nc2ccc3[nH]c(=O)[nH]c3c2)cc1	-9	8	-2	1	-3	80*
O=C(Nc1cccc(C(F)(F)F)c1)C(Sc1cccc[n+]1[O-])c1ccccc1 (stereo unspecified)	i	0	2	1	-2	78*
O=C(O)c1ccccc1Nc1ccc(OC(F)F)cc1	35	0	-2	-6	-3	100*
COCCNC(=S)N(CCc1c(C)[nH]c2ccc(F)cc12)Cc1cccnc1	13	2	-2	2	-14	37

Assay outcomes deposited in PubChem by Broad Institute.
